Test results from PubChem BioAssay (Tox21).
Results filed as inconclusive are left out. A call without a number means that no potency is given here. Activity calls are given as the source filed them. Unless noted, calls follow the shape of the dose curve; as a rule, active = well fitted curve in the direction sought with a large enough effect in the repeat runs; inconclusive = weak or mixed curves; inactive = no such curve, though single readings can be large; an effect the other way counts as inactive or inconclusive.

Legend:
[1] = qHTS assay to identify small molecule antagonists of the glucocorticoid receptor (GR) signaling pathway - cell viability counter screen (AID 720693); also: nearly all actives have a fitted effect of over 55% in size
[2] = qHTS assay for identifying genotoxic compounds that show differential cytotoxicity against isogenic chicken DT40 cell lines with known DNA damage response pathways - wild type cell line (AID 743012); also: nearly all actives have a fitted effect of over 60% in size; also: potency is read from the fitted curve at half-maximal effect
Procedure, shortened: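 First, wild type DT40 cells were plated at 300 per well and equilibrated about 0.5 h at 37 C/5% CO2. Next, compounds in DMSO were added and exposure lasted 40 h. Finally, CellTiter-Glo was added for 30 min at room temperature and luminescence recorded.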

[3] = qHTS assay for identifying genotoxic compounds that show differential cytotoxicity against isogenic chicken DT40 cell lines with known DNA damage response pathways - Rev3 mutant cell line (AID 743014); also: nearly all actives have a fitted effect of over 55% in size; also: potency is read from the fitted curve at half-maximal effect
[4] = qHTS assay for identifying genotoxic compounds that show differential cytotoxicity against isogenic chicken DT40 cell lines with known DNA damage response pathways - Rad54/Ku70 mutant cell line (AID 743015); also: nearly all actives have a fitted effect of over 60% in size; also: potency is read from the fitted curve at half-maximal effect
[5] = qHTS assay to identify small molecule antagonists of the androgen receptor (AR) signaling pathway using the MDA cell line - cell viability counter screen (AID 743041; also: nearly all actives have a fitted effect of over 45% in size)
Procedure, shortened: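 Viability counter screen run alongside the AR antagonist reporter: cells seeded 5 h before compound, R1881 added, 16 h incubation at 37C without CO2, fluorescent CellTiter-Fluor signal quantified.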

[6] = qHTS assay to identify small molecule antagonists of the thyroid receptor (TR) signaling pathway - cell viability counter screen (AID 743064); also: nearly all actives have a fitted effect of over 50% in size; also: potency is read from the fitted curve at half-maximal effect
Procedure, shortened: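 Plate GH3.TRE-Luc cells; incubate 4 h at 37 °C; add compound, then T3 to 1 nM final; incubate 23.5 h; add CellTiter-Fluor; incubate 30 min at 37 °C, 5% CO2; read fluorescence.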

[7] = qHTS assay to identify small molecule antagonists of the thyroid receptor (TR) signaling pathway (AID 743065); also: nearly all actives have a fitted effect of over 55% in size; also: potency is read from the fitted curve at half-maximal effect
Procedure, shortened: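 GH3.TRE-Luc rat pituitary cells carrying two TR response elements driving luciferase were plated for 4 h, given compound plus 1 nM T3 (final), and incubated 23.5 h at 37 C. ONE-Glo luminescence measured reporter inhibition; CellTiter-Fluor fluorescence tracked cytotoxicity.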

[8] = system: thyroid hormone receptor (rat, GH3 cells); assay: qHTS assay to identify small molecule agonists of the thyroid receptor (TR) signaling pathway (AID 743066; calls by dose curve)
[9] = qHTS assay to identify small molecule antagonists of the estrogen receptor alpha (ER-alpha) signaling pathway - cell viability counter screen (AID 743074; calls by dose curve;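 also: HEK293 cells carrying ER-alpha-UAS-bla reporter stimulated with 17beta-estradiol; nearly all actives have a fitted effect of over 45% in size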)
[10] = qHTS assay to identify small molecule antagonists of the estrogen receptor alpha (ER-alpha) signaling pathway using the BG1 cell line - cell viability counter screen (AID 743081);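 also: compound given together with 17beta-estradiol as the ER stimulus; series mostly up to about 70 µM; nearly all actives have a fitted effect of over 45% in size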
Aromatase (Homo sapiens) = Aromatase (Homo sapiens) (UniProt P11511); assay: qHTS assay to identify aromatase inhibitors (AID 743083); also: series mostly up to about 70 µM; nearly all actives have a fitted effect of over 55% in size
Aromatase (Homo sapiens), sequence (P11511 whole entry, looked up): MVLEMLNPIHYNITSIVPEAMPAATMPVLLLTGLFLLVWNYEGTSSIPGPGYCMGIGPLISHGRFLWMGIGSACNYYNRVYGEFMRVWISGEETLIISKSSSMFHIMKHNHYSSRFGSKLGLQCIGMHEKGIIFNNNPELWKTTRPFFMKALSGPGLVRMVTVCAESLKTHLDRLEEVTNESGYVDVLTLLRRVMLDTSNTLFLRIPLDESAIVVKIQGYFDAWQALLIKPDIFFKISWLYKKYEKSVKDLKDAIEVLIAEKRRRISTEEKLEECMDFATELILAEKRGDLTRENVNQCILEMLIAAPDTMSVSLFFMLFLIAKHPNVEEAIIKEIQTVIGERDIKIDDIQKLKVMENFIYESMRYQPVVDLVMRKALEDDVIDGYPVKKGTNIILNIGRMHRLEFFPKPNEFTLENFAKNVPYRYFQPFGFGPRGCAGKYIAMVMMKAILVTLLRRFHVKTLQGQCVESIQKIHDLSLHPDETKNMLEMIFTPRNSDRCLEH

[11] = qHTS assay to identify small molecule antagonists of the androgen receptor (AR) signaling pathway - cell viability counter screen (AID 743033; also: nearly all actives have a fitted effect of over 45% in size)
[12] = target: Androgen receptor (Homo sapiens) (UniProt P10275); assay: qHTS assay to identify small molecule antagonists of the androgen receptor (AR) signaling pathway (AID 743035; active = well fitted inhibition curve with a large enough effect in the signal ratio in the repeat runs, not every such curve was filed as active; the % refers to the signal ratio)
Androgen receptor (Homo sapiens), sequence (P10275 whole entry, looked up): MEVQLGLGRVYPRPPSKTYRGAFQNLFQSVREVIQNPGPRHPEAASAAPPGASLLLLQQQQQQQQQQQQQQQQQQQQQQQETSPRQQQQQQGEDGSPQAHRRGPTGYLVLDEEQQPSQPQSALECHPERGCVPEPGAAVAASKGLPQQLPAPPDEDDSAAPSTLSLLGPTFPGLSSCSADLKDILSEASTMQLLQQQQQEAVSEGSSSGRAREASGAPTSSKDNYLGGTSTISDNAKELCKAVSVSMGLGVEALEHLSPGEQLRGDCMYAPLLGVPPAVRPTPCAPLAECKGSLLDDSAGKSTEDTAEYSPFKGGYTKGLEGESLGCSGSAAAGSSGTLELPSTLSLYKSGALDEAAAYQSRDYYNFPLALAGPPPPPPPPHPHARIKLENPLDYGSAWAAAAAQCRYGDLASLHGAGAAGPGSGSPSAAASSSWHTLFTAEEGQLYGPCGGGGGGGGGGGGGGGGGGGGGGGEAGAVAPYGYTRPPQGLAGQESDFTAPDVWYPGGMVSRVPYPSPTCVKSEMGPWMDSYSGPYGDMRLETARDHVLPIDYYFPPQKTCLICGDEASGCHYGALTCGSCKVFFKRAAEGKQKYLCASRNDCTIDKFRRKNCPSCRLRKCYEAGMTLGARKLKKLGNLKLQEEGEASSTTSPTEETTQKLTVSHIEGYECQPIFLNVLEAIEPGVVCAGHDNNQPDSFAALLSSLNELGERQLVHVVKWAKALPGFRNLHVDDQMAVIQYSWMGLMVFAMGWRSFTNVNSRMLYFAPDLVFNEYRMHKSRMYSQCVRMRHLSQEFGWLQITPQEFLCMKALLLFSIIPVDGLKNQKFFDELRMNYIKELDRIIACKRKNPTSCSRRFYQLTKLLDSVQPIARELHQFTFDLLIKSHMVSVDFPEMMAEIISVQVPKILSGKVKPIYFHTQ
Procedure, shortened: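 Beta-lactamase FRET read (2 h RT incubation with LiveBLAzer B/G) following 16 h of compound plus R1881 treatment of AR-UAS-bla HEK293 cells, which had been pre-incubated 4 h at 37C.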

[13] = target: Androgen receptor (Homo sapiens) (UniProt P10275); assay: qHTS assay to identify small molecule agonists of the androgen receptor (AR) signaling pathway (AID 743036; active = well fitted activation curve with a large enough effect in the signal ratio in the repeat runs, with a control signal flat, not every such curve was filed as active; the % refers to the signal ratio)
Procedure, shortened: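 Reporter line: GeneBLAzer AR-UAS-bla-GripTite (HEK293). Steps: plate cells, 4 h rest, add compounds, 16 h at 37C, add LiveBLAzer B/G substrate, 2 h at RT, read fluorescence.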

[14] = target: Androgen receptor (Homo sapiens) (UniProt P10275); assay: qHTS assay to identify small molecule agonists of the androgen receptor (AR) signaling pathway using the MDA cell line (AID 743040; also: nearly all actives have a fitted effect of over 20% in size)
Procedure, shortened: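 Luminescence from ONE-Glo, read after 30 min at room temperature, reflects MMTV-driven luciferase in MDA-kb2 cells (AR- and GR-responsive). Treatment lasted 16 h at 37C, 0% CO2.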

[15] = target: Androgen receptor (Homo sapiens) (UniProt P10275); assay: qHTS assay to identify small molecule antagonists of the androgen receptor (AR) signaling pathway using the MDA cell line (AID 743042; also: nearly all actives have a fitted effect of over 55% in size)
Procedure, shortened: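 MDA-kb2 cells (human breast carcinoma, stably carrying an MMTV-luciferase reporter responsive to AR and GR) were plated at 3,000 cells/well and preincubated 5 hr at 37C, then given compound plus R1881 agonist for 16 h. ONE-Glo luminescence was read.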

[16] = target: Estrogen receptor (Homo sapiens) (UniProt P03372); assay: qHTS assay to identify small molecule antagonists of the estrogen receptor alpha (ER-alpha) signaling pathway (AID 743069; active = well fitted curve in the direction sought with a large enough effect in the signal ratio in the repeat runs, not every such curve was filed as active; the % refers to the signal ratio)
Estrogen receptor (Homo sapiens), sequence (P03372 whole entry, looked up): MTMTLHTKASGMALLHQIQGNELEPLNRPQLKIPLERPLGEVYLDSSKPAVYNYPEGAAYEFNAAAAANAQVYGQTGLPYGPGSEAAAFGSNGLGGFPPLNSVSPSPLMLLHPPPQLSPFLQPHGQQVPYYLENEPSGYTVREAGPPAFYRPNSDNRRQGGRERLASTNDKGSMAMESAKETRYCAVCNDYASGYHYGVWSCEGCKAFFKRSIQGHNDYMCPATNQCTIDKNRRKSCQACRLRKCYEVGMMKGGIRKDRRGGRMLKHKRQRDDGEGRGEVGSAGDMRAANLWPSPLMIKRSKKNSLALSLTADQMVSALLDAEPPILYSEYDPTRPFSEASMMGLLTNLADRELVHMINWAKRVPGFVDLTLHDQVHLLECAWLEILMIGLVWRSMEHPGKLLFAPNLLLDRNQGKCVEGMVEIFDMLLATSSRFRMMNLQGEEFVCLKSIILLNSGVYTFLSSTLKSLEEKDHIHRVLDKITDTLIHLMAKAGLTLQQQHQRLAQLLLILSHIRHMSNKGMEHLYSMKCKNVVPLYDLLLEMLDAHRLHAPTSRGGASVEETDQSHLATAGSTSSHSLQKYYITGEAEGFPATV
Procedure, shortened: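 Estradiol-stimulated ER-alpha-UAS-bla HEK293 cells, 18 hr compound exposure at 37C. LiveBLAzer B/G substrate, 2 hr RT, fluorescence read.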

[17] = target: Estrogen receptor (Homo sapiens) (UniProt P03372); assay: qHTS assay to identify small molecule agonists of the estrogen receptor alpha (ER-alpha) signaling pathway (AID 743075; calls by dose curve;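 also: HEK293 GripTite cells with ER-alpha and UAS-driven beta-lactamase reporter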)
[18] = target: Estrogen receptor (Homo sapiens) (UniProt P03372); assay: qHTS assay to identify small molecule agonists of the estrogen receptor alpha (ER-alpha) signaling pathway using the BG1 cell line (AID 743079); also: nearly all actives have a fitted effect of over 20% in size
[19] = qHTS assay to identify small molecule antagonists of the estrogen receptor alpha (ER-alpha) signaling pathway using the BG1 cell line (AID 743080; calls by dose curve;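 also: BG1 cells stimulated with 17beta-estradiol alongside compound; series mostly up to about 70 µM; nearly all actives have a fitted effect of over 25% in size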)
Procedure, shortened: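 Endogenous full-length ER-alpha in BG1-Luc-4E2 cells drives a stably integrated 4×ERE luciferase gene; compounds were tested against 17beta-estradiol over 21.5 h, with luminescence and multiplexed viability fluorescence recorded.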

Compound | Potency [1] | Potency [2] | Potency [3] | Potency [4] | Potency [5] | Potency [6] | Potency [7] | Potency [8] | outcome [9] | Potency [10] | Potency (Aromatase (Homo sapiens)) | Potency [11] | Potency [12] | outcome [13] | Potency [14] | Potency [15] | Potency [16] | Potency [17] | Potency [18] | Potency [19]
N#Cc1c(F)cccc1F | inactive | inactive | inactive | inactive | inactive | inactive | inactive | inactive | inactive | inactive | inactive |  |  |  |  |  |  |  |  | 
CCN(CC)CCOC(=O)C1(c2ccccc2)CCCC1 | inactive | 26.6 µM (active) |  | 23.7 µM (active) | inactive |  | inactive | inactive | inactive | inactive | inactive | inactive | inactive | inactive | inactive | inactive | inactive | inactive | inactive | inactive
CCOc1cc(OCC)c(C(=O)CCC(=O)O)cc1OCC | inactive | inactive |  | inactive | inactive | inactive | inactive | inactive | inactive | inactive | inactive |  |  |  |  |  |  | inactive | inactive | inactive
CCCCCc1ccc(N)cc1 | inactive | inactive |  |  |  | inactive | inactive | inactive |  | inactive |  | inactive |  |  |  |  |  | inactive | inactive | 
Oc1ccc(C(O)CNCCCCCCNCC(O)c2ccc(O)c(O)c2)cc1O (configuration not stated) | inactive | 26.6 µM (active) | 29.8 µM (active) |  |  | 15 µM (active) | 29.8 µM (active) | inactive | inactive |  | inactive |  |  |  |  |  |  |  |  | inactive
CCCCCCCCCCCCCCC1CO1 (configuration not stated) | inactive | inactive | inactive |  | inactive | inactive | inactive | inactive | inactive | inactive | inactive |  |  |  |  |  | inactive | inactive | inactive | inactive
CN(C)CCCNCCCN | inactive | inactive |  |  | inactive | inactive |  |  | inactive | inactive | inactive |  |  |  |  |  | inactive |  |  | inactive
CCN1CCC[C@H]1CNC(=O)c1c(OC)ccc(Br)c1OC | inactive | inactive |  | inactive | inactive |  |  |  | inactive | inactive | inactive | inactive |  |  |  |  | inactive | inactive | inactive | inactive
O=C(O)COC(=O)Cc1ccccc1Nc1c(Cl)cccc1Cl | inactive |  | inactive | inactive | inactive | inactive | inactive | inactive | inactive | inactive | inactive | inactive | inactive | inactive |  | inactive | inactive | inactive | inactive | inactive
N=C(N=C(N)N)N1CCOCC1 | inactive | inactive |  |  | inactive | inactive | inactive | inactive | inactive | inactive | inactive | inactive |  |  |  |  | inactive | inactive | inactive | inactive
O=[N+]([O-])c1cccc(Cl)c1Cl | inactive | inactive | inactive |  | inactive | inactive |  |  | inactive | inactive | inactive | inactive |  |  |  |  | inactive | inactive | inactive | inactive
CNCC[C@@H](Oc1ccccc1C)c1ccccc1 | inactive | 16.8 µM (active) |  |  | inactive |  | 23.7 µM (active) |  | inactive | inactive | inactive |  | inactive | inactive |  |  | inactive | inactive | inactive | inactive
O=C1c2cccc(O)c2C(=O)c2c(O)cc(CO)cc21 | inactive | inactive |  | 24.3 µM (active) | inactive | inactive | inactive | inactive | inactive | inactive | inactive | inactive |  |  |  |  |  | inactive |  | 
NC(=S)N/N=C/c1cccnc1 | inactive |  | inactive | inactive | inactive | inactive | inactive | inactive | inactive | inactive | inactive | inactive | inactive | inactive |  | inactive |  |  |  | 
CC(=O)c1c(C)c([N+](=O)[O-])c(C(C)(C)C)c([N+](=O)[O-])c1C | inactive | inactive | inactive |  | inactive |  |  | inactive | inactive | inactive | inactive | inactive |  |  |  |  |  |  |  | 
CCCCOC(=O)c1ccccc1C(=O)OCC(CC)CCCC (configuration not stated) | inactive | inactive |  | inactive | inactive | inactive | inactive | inactive |  | inactive | inactive | inactive |  |  |  |  |  | inactive | inactive | inactive
CN(C)CC/C=C1\c2ccccc2COc2ccccc21 | inactive | 29.8 µM (active) | 26.6 µM (active) |  | inactive | 13.3 µM (active) | 23.7 µM (active) |  | inactive | inactive | inactive |  |  | inactive |  | inactive |  |  |  | 
Cc1ncsc1CCO | inactive | inactive | inactive |  | inactive | inactive | inactive | inactive | inactive | inactive | inactive |  |  |  |  |  | inactive | inactive | inactive | inactive
Cc1cccc(OCCOc2cccc(C)c2)c1 | inactive | inactive |  |  | inactive | inactive |  |  | inactive | inactive | inactive | inactive |  |  |  |  | inactive | inactive |  | 
CCOC(=O)C1=NN(c2ccccc2)C(=O)C1 | inactive | inactive |  | inactive | inactive | inactive | inactive | inactive | inactive | inactive | inactive | inactive |  |  |  |  |  | inactive | inactive | inactive
CC(C(=O)O)c1ccc(C(=O)c2ccccc2)s1 (configuration not stated) | inactive | inactive | inactive |  | inactive | inactive | inactive |  | inactive | inactive | inactive |  | inactive |  |  | inactive | inactive | inactive |  | 
CCCCOc1cc(C(=O)OCCN(CC)CC)ccc1N | inactive | 10.1 µM (active) | 2.54 µM (active) |  | inactive | inactive |  | inactive | inactive | inactive | inactive | inactive |  |  |  |  | inactive | inactive | inactive | inactive
